HT1080NT lethal: kills 2HG-producing HT-1080-NT fibrosarcoma cells; HT-1080-NT fibrosarcoma viability, CellTiter-Glo ATP luminescence, 48 h; Potency, µM (doses to about 46.1 µM), actives largely listed as cytotoxic; hit rate 1.6% among 360,000; AID 686970;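 also: NT is the 2HG producing partner of a matched IDH1 knockdown line; nearly all actives have a fitted effect of over 55% in size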
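HT-1080-NT fibrosarcoma cells (2HG-overproducing), 750 cells/well in RPMI with 5% FBS, dosed after 2 h and incubated 48 h at 37C. CellTiter-Glo luminescence normalized to DMSO and no-cell wells; concentration-response curves fitted and classed.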
KB-V1 MDR tox: kills drug-selected multidrug resistant KB-V1 cells. KB-V1 MDR cells viability, CellTiter-Glo, 72 h. Potency, µM (series often up to 46.1 µM), usual class: cytotoxic. hit rate 3.4% among 400,000; also: nearly all actives have a fitted effect of over 60% in size
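KB-V1 cells (P-gp-expressing MDR subline of KB-3-1) in phenol-red-free DMEM with 10% FBS were exposed to library compounds over a concentration series for 72 h at 37 degrees C. Viability read by CellTiter-Glo luminescence; concentration-effect curves fitted after normalization.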
KB-3-1 cytotox: KB-3-1 parental cell cytotoxicity | KB-3-1 viability, CellTiter-Glo ATP luminescence, 72 h | Potency, µM (series often up to 46.1 µM), actives largely listed as cytotoxic | hit rate 1.4% among 400,000 | AID 1347075; also: nearly all actives have a fitted effect of over 60% in size
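Here the drug-naive KB-3-1 line serves as comparator for MDR sub-line selectivity; cells received compound titrations, 72 h at 37 °C, then CellTiter-Glo readout.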
MCF10A rerep: induces DNA re-replication in MCF 10a normal breast cells. hit rate 2.9% among 350,000. MCF 10A DNA re-replication, Hoechst nuclear intensity, 48 h. AID 624296. Potency, µM (titrated, usually from 46.1 µM), hits mostly activators; also: nearly all actives have a fitted effect of over 50% in size
HT1080 IDH1KD tx: HT-1080 IDH1 knockdown cell toxicity (counter line) | HT-1080 IDH1 knockdown viability, ATP luminescence, 48 h | Potency, µM (series often up to 46.1 µM), most hits filed as cytotoxic | hit rate 2% among 360,000
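Using the IDH1-knockdown HT-1080 line run in the same batch and compound series as the NT line, viability after 48 h at 37 °C was determined by CellTiter-Glo luminescence and expressed as % activity.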
SW480 rerep: inducers of DNA re-replication in SW480 colon cancer cells; hit rate 1.8% among 340,000; SW480 DNA re-replication, Hoechst DNA content imaging, 48 h; Potency, µM (highest dose often 46.1 µM), hits mostly activators; also: nearly all actives have a fitted effect of over 55% in size
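Treated cells incubate 48 hr (37 C, 5% CO2), are stained 40 min with Hoechst, and nuclear fluorescence is enumerated; a rise in nuclei with high DNA signal marks re-replication.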
Each line names hits and unclear results; the compound was inactive in the other large screens. Only some compounds are listed: those with a hit (about 8% of all), similar ones and a draw of the others. Calls follow the shape of the dose curve; as a rule, active = well fitted curve in the direction sought with a large enough effect; inconclusive = small, poorly fitted or top-dose-only effect, or another doubt; inactive = no such curve, though single readings can be large; an effect the other way counts as inactive or inconclusive.

CCN(CC)CCNc1cccc2sc3ccccc3c(=O)c12	KB-V1 MDR tox inconclusive (no result: MCF10A rerep, SW480 rerep)
COc1ccc(-c2cn3cc(Cl)ccc3n2)cc1OC	KB-V1 MDR tox 16µM
CCOC(=O)c1c(-c2ccccc2)csc1NC(=O)/C(C#N)=C/c1ccc(O)c(OC)c1	HT1080NT lethal inconclusive, MCF10A rerep 21µM, SW480 rerep inconclusive
CC1CN(C(=O)C(C)N2CCN(c3cccc(Cl)c3)CC2)CC(C)O1 (stereo unspecified)	none
Nc1ccc2c(c1)Oc1ccccc1C=C2	none
COc1c2ccoc2cc2oc(=O)ccc12	KB-V1 MDR tox 26µM
CCCC(=O)Nc1cc(Cl)ccc1N1CCN(C(=O)CC)CC1	KB-V1 MDR tox inconclusive, MCF10A rerep 18µM
Cc1ccc(OCc2ccc(C(=O)Nc3nc4ccccc4n3Cc3ccccc3)o2)c([N+](=O)[O-])c1	HT1080NT lethal inconclusive, KB-V1 MDR tox inconclusive, MCF10A rerep 13µM, HT1080 IDH1KD tx inconclusive, SW480 rerep inconclusive
Cc1cc(OCC(=O)NC(Cc2ccc(Cl)cc2)C(=O)O)c2c(C)c(C)c(=O)oc2c1 (stereo unspecified)	MCF10A rerep inconclusive, SW480 rerep inconclusive
CCOC(=O)c1c(C)[nH]c(C(=O)C(C)OC(=O)c2ccc(NC(=O)CC#N)cc2)c1C (stereo unspecified)	none
COc1ccccc1C(c1nnnn1C(C)(C)C)N1CCCc2ccccc21 (stereo unspecified)	KB-V1 MDR tox 23µM, KB-3-1 cytotox inconclusive, SW480 rerep inconclusive
O=C(CS(=O)(=O)Cc1ccccc1)Nc1ccc(S(=O)(=O)N2CCCCCC2)cc1	none
Cc1ccc(CN2CCc3c(OCc4ccc(F)cc4)cccc3C2=O)cc1	KB-V1 MDR tox 5.8µM, KB-3-1 cytotox inconclusive
Cc1cc(C(F)(F)F)n(-c2nc(C(=O)NN)cs2)n1	none
O=[N+]([O-])c1cccc(-n2cccc2/C=N/Nc2nc(N3CCCCC3)nc(N3CCCCC3)n2)c1	none
Cc1ccc(C)c(N2CCN(C(=O)C3CCN(S(=O)(=O)c4c(C)noc4C)CC3)CC2)c1	KB-V1 MDR tox inconclusive, KB-3-1 cytotox 8.2µM, HT1080 IDH1KD tx 18µM, SW480 rerep inconclusive
Cc1ccc(-c2nc3cc(C)c(Br)c(C)n3c2CC2CCCCC2)cc1	KB-3-1 cytotox inconclusive (no result: MCF10A rerep, SW480 rerep)
COCCNC(=O)c1c(N)n(/N=C/c2cccs2)c2nc3ccccc3nc12	MCF10A rerep inconclusive, SW480 rerep 5.8µM
CN(C)S(=O)(=O)c1cccc(NC(=O)COc2ccccc2C(=O)Nc2ccccc2)c1	KB-V1 MDR tox 16µM, KB-3-1 cytotox inconclusive, HT1080 IDH1KD tx inconclusive (no result: MCF10A rerep, SW480 rerep)
CCOC(=O)c1c(NC(=O)C2COc3ccccc3O2)sc(C(C)=O)c1C (stereo unspecified)	none
COc1ccc(C2Nc3ccccc3C(=O)N2c2ccccc2)cc1CSc1ccccn1 (stereo unspecified)	KB-V1 MDR tox 4.1µM
CC(C)CCNC(=O)CN(C(=O)CCC(=O)Nc1nccs1)c1ccc2c(c1)OCCO2	none
COc1ccc(C(=O)NCCCOc2cccc(NC(C)=O)c2)cc1	none
NC(=O)c1nsc(C(=O)N(c2ccc(Cl)cc2)C(C(=O)NCC2CCCO2)c2cccs2)c1N (stereo unspecified)	SW480 rerep inconclusive
COCCNC(=O)C1(C)Cc2c(-c3cccc(C(F)(F)F)c3)ccnc2O1 (stereo unspecified)	HT1080NT lethal inconclusive, KB-3-1 cytotox inconclusive, HT1080 IDH1KD tx 21µM (no result: MCF10A rerep, SW480 rerep)
Cc1ccc(NC(=O)C/C(N)=N/OC(=O)c2ccccc2)cc1	none
CC1=CC(C)(C)N2C(=O)C3(C(C#N)=C(N)Oc4cc(O)ccc43)c3cccc1c32 (stereo unspecified)	KB-3-1 cytotox inconclusive, SW480 rerep inconclusive
CCC(C)N(C(=O)c1csnn1)C(C(=O)NC(C)(C)C)c1ccccc1 (stereo unspecified)	HT1080NT lethal inconclusive
O=[N+]([O-])c1ccc(Sc2ccncn2)c([N+](=O)[O-])c1	HT1080NT lethal 18.4µM, KB-V1 MDR tox inconclusive, KB-3-1 cytotox 11.6µM, HT1080 IDH1KD tx 14.6µM (no result: MCF10A rerep, SW480 rerep)
CN1CCN(C(=O)CCN2C(=O)/C(=C/c3cccc(Br)c3)SC2=S)CC1	HT1080NT lethal 15µM, KB-3-1 cytotox inconclusive, MCF10A rerep 15µM, HT1080 IDH1KD tx inconclusive, SW480 rerep inconclusive
COc1ccc(NC(=O)N(C)[C@H]2C[C@H]3c4[nH]c5ccccc5c4CCN3C[C@H]2[C@H](C)O)cc1	HT1080NT lethal inconclusive, HT1080 IDH1KD tx inconclusive (no result: MCF10A rerep, SW480 rerep)
Cc1cc(C)nc(-n2nc(C)cc2NC(=O)CNC2CCCCC2)n1	none
COC(=O)[C@@]12C[C@@H](CC(=O)NCc3ccc(OC)c(OC)c3)C(=O)N(CCc3ccc(OC)c(OC)c3)C1=CCC(C)(C)C2	KB-V1 MDR tox inconclusive (no result: MCF10A rerep, SW480 rerep)
CCn1c(SCC(=O)NC2CC2)nnc1C(C)Oc1ccccc1 (stereo unspecified)	SW480 rerep 21µM
CC1Cc2cc(-c3csc(NC(=O)Cc4cccs4)n3)ccc2N1S(C)(=O)=O (stereo unspecified)	KB-V1 MDR tox 2.6µM, KB-3-1 cytotox 3.3µM, MCF10A rerep inconclusive, HT1080 IDH1KD tx inconclusive
C=CCOc1ccc(C2CC(C)=NN2c2ccccc2)cc1 (stereo unspecified)	KB-V1 MDR tox inconclusive, MCF10A rerep 21µM, SW480 rerep inconclusive
O=C(Nc1ccccc1N1CCOCC1)c1cc(-c2ccco2)nc2ccccc12	HT1080NT lethal inconclusive, KB-V1 MDR tox inconclusive, KB-3-1 cytotox inconclusive, MCF10A rerep inconclusive
Oc1c(Br)cc(Br)cc1CNc1cnc2ccccc2c1	MCF10A rerep 23µM
CCOc1cc2c3c(c1)C1(C(=O)N3C(C)(C)CC2C)C(C#N)=C(N)N2C(=C1C#N)Nc1ccccc12 (stereo unspecified)	MCF10A rerep 16.4µM
Cc1ccc(CN(CCO)CCO)cc1	MCF10A rerep inconclusive
COc1ccc(/C=C/C(=O)c2ccc3c(c2)OCCO3)cc1[N+](=O)[O-]	KB-3-1 cytotox inconclusive, MCF10A rerep 3.66µM, SW480 rerep 11.6µM
CC(CN1CCCCC1)OC(=O)c1ccco1 (stereo unspecified)	none
Cc1nn(Cc2ccc(C(=O)NN)o2)c(C)c1Cl	MCF10A rerep inconclusive, SW480 rerep inconclusive
CC(=NNC(=S)N1CCC1)c1ccccn1	KB-V1 MDR tox inconclusive, KB-3-1 cytotox inconclusive, MCF10A rerep inconclusive, HT1080 IDH1KD tx inconclusive
COc1cc(/C=C/C(=O)c2ccc3c(c2)OCO3)cc(Cl)c1O	HT1080NT lethal inconclusive, MCF10A rerep 9.2µM, HT1080 IDH1KD tx 23.1µM, SW480 rerep inconclusive
O=C1/C(=C\c2ccsc2)N2CCC1CC2	none
CCOc1ccccc1NC(=O)CCCc1nc2ccccc2c(=O)[nH]1	KB-V1 MDR tox 18µM, HT1080 IDH1KD tx inconclusive
CC1=CC(C)[C@@H]2COC(c3ccc(O)cc3)[C@H]1C2C (stereo partly specified)	none
O=C(NCc1cc(Cl)cc(Cl)c1)c1ccc2nc([C@@H]3O[C@H](CO)[C@H](O)[C@H](O)[C@H]3O)[nH]c2c1	none (no result: MCF10A rerep, SW480 rerep)
O=C(Nc1ccc(Cl)cc1)Nc1nnc(CSCc2ccccc2)s1	KB-V1 MDR tox 20.6µM
Cc1cc(C(=O)C(=O)NC(C)C)c(C)n1-c1ccc([N+](=O)[O-])cc1	none
COc1ccc(C2=NN(C(N)=S)C(c3ccccc3)C2)cc1 (stereo unspecified)	KB-V1 MDR tox inconclusive, HT1080 IDH1KD tx inconclusive, SW480 rerep inconclusive
